In PubChem BioAssay (EPA / NIEHS):
Results filed as inconclusive are left out. Calls of active or inactive are those of the source. How the source made its calls: active means hit-call score of the fitted dose curve at least 0.9, where 1 is the maximum; inconclusive means response in the unintended direction; inactive means score below 0.9.

Biological target: human Vitamin D Receptor (VDR), VDR (gene 7421) (UniProt P11473)
Assay: ATG_VDR_TRANS: Attagene TRANS-FACTORIAL HepG2 Assay for human Vitamin D Receptor (VDR) (AID 2283022)
How it was run: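 Multiplexed TRANS reporter in HepG2; 24 h treatment; reporter mRNA by RT-PCR plus capillary electrophoresis; upregulation scored relative to DMSO.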

Chain of human Vitamin D Receptor (VDR), VDR (gene 7421) (P11473 whole entry, looked up): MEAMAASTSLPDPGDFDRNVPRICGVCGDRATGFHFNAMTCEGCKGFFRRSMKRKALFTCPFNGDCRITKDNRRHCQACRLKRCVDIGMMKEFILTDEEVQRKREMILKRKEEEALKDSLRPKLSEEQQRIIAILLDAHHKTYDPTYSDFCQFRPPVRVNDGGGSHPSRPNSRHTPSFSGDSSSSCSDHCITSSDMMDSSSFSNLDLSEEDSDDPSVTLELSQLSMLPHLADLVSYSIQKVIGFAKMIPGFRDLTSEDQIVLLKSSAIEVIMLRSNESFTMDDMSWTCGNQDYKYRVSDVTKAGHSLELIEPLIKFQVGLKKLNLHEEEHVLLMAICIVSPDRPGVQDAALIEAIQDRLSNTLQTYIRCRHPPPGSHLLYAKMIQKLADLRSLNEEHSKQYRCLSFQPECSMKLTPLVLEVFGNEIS

| Structure (SMILES) | outcome |
| --- | --- |
| C=CCOC(=O)CC(C)C | inactive |
| CN(C)C(C)(C)CO | inactive |
| CCc1cc(Cc2cc(CC)c(N)c(CC)c2)cc(CC)c1N | inactive |
| F[Si-2](F)(F)(F)(F)F | inactive |
| COCCC(=O)OC | inactive |
| CCC(Cc1c(I)cc(I)c(N)c1I)C(=O)O (stereo unspecified) | inactive |
| O=C(c1ccccc1)c1ccc(Cl)cc1 | inactive |
| CN1CN(C)CN(C)C1 | inactive |
| Nc1c(Br)cc([N+](=O)[O-])cc1Br | inactive |
| C=C(C)CCCC | inactive |
| CC(C)Nc1ccc(NC(C)C)c2c1C(=O)c1ccccc1C2=O | inactive |
| CC(C)(C)c1cc(CCC(=O)OCC(COC(=O)CCc2cc(C(C)(C)C)c(O)c(C(C)(C)C)c2)(COC(=O)CCc2cc(C(C)(C)C)c(O)c(C(C)(C)C)c2)COC(=O)CCc2cc(C(C)(C)C)c(O)c(C(C)(C)C)c2)cc(C(C)(C)C)c1O | inactive |
| CC(O)C#CC(C)O (stereo unspecified) | inactive |
| CSc1ccc(O)cc1C | inactive |
| CC(C)(C)C(=O)C1C(=O)c2ccccc2C1=O | inactive |
| O=C1c2ccccc2C(=O)c2c(Cl)cccc21 | inactive |

| Structure (SMILES) | outcome |
| --- | --- |
| CC(C)=CCCC(C)O (stereo unspecified) | inactive |
| CCCCOC(=O)[C@H](C)O | inactive |
| CCCCCCCCn1sc(Cl)c(Cl)c1=O | inactive |
| Cc1cc(=O)[nH]c(C(C)C)n1 | inactive |
| O=C1C=CC(=O)N1c1ccccc1 | inactive |
| N#Cc1ccccc1O | inactive |
| O=c1cccc[nH]1 | inactive |
| Brc1ccccn1 | inactive |
| CC(=O)c1ccccc1N | inactive |
| Cc1ccc(O)cn1 | inactive |
| CC1=CCC2C(=O)OC(=O)C2C1 (stereo unspecified) | inactive |
| OCCC(O)CO (stereo unspecified) | inactive |
| C[Si](C)O[Si](C)C | inactive |
| Oc1ccc2c(c1)CCC2 | inactive |
| OCCCCl | inactive |
